PubChem BioAssay (EPA / NIEHS)
Inconclusive results are not listed. The source made the active and inactive calls. Rule for the calls: active = hit-call score of the fitted dose curve at least 0.9, where 1 is the maximum; inconclusive = response in the unintended direction; inactive = score below 0.9.

Experiments:
[1] = TOX21_p53_BLA_p2_viability: Viability Assessment in the Tox21 HCT-116 p53 Agonism Beta-lactamase Assay, Phase 2 (AID 2283591);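 note: compound exposure lasted 16 h at 37 °C; actives lower the ATP signal meaning cytotoxicity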
Procedure, shortened: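 HCT116 p53-bla cells, 4000/well, dosed after 5 h plating (217-fold dilution of DMSO stocks) and incubated 16 h at 37C. Viability taken as cellular ATP by CellTiter-Glo luminescence after 30 min RT; signal loss marks cytotoxicity.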

[2] = molecular target: Cellular tumor antigen p53 (Homo sapiens) (UniProt P04637); assay: TOX21_p53_BLA_p2_ratio: Tox21 HCT-116 p53 Agonism Beta-lactamase Assay, Ratio, Phase 2 (AID 2283592)
Procedure, shortened: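 In this cell-based reporter format, HCT116 cells were dosed with chemicals delivered from DMSO by 217-fold dilution and incubated 16 h at 37C. Emission at 460 and 530 nm after 2 h CCF4-AM loading provided the ratio, fitted upward versus DMSO.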

[3] = molecular target: Cellular tumor antigen p53 (Homo sapiens) (UniProt P04637); assay: TOX21_p53_BLA_p3_ratio: Tox21 HCT-116 p53 Agonism Beta-lactamase Assay, Ratio, Phase 3 (AID 2283596)
Procedure, shortened: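 HCT116 p53-bla cells (4000/well) given compound in DMSO (217-fold dilution) after 5 h, incubated 16 h at 37C. CCF4-AM substrate 2 h at room temperature; 460/530 nm emission ratio, gain fitted against DMSO.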

[4] = molecular target: Cellular tumor antigen p53 (Homo sapiens) (UniProt P04637); assay: TOX21_p53_BLA_p5_ratio: Tox21 HCT-116 p53 Agonism Beta-lactamase Assay, Ratio, Phase 5 (AID 2283599)
Procedure, shortened: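 HCT-116 p53-bla cells (4000/well) plated 5 h, dosed with compound (217-fold DMSO dilution) for 16 h at 37 C; CCF4-AM substrate 2 h at room temperature. Activity is the 460/530 nm emission ratio (405 nm excitation), fitted in gain-of-signal direction versus DMSO.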

[5] = TOX21_p53_BLA_p4_viability: Viability Assessment in the Tox21 HCT-116 p53 Agonism Beta-lactamase Assay, Phase 4 (AID 2283597);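 note: hits lower the luminescence signal meaning cytotoxicity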
Procedure, shortened: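 We seeded HCT116 p53 reporter cells at 4000/well and waited 5 h. We then added compounds in DMSO at a 217-fold dilution and incubated for 16 h. Viability was read as CellTiter-Glo luminescence after 30 min at RT.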

[6] = molecular target: Cellular tumor antigen p53 (Homo sapiens) (UniProt P04637); assay: TOX21_p53_BLA_p4_ratio: Tox21 HCT-116 p53 Agonism Beta-lactamase Assay, Ratio, Phase 4 (AID 2283601)
Procedure, shortened: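 HCT-116 p53 beta-lactamase reporter cells (4000/well) preincubated 5 h, then compound (217-fold dilution of DMSO stock) for 16 h at 37C. CCF4-AM substrate added 2 h at room temperature; 460/530 nm emission ratio fitted upward versus DMSO.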

[7] = TOX21_p53_BLA_p5_viability: Viability Assessment in the Tox21 HCT-116 p53 Agonism Beta-lactamase Assay, Phase 5 (AID 2283600)
Procedure, shortened: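 Compounds, pinned from DMSO at 217-fold dilution, were left on the cells for 16 h. The viability endpoint was ATP content measured by CellTiter-Glo luminescence, where falling signal reflects cytotoxicity.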

PGR (gene 5241) [8] = molecular target: PGR (gene 5241) (UniProt P06401); assay: TOX21_PR_BLA_Followup_Antagonist_ratio: Tox21 HEK293 Progesterone Receptor (PR) Antagonism Beta-lactamase Follow-Up Assay, Ratio (AID 2283934);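 note: PR-UAS-bla HEK293T cells stimulated with 1 nM R5020 agonist for 16 hr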
Procedure, shortened: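 Antagonist mode used 1 nM R5020 (final) as agonist on a beta-lactamase reporter line in HEK293T cells. Activity was taken from the substrate cleavage ratio after 16 hr exposure.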

[9] = TOX21_PR_BLA_Followup_Agonist_viability: Viability Assessment in the Tox21 HEK293 Progesterone Receptor (PR) Agonism Beta-lactamase Follow-Up Assay (AID 2283935);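 note: signal loss means lower viability so actives are cytotoxic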
Procedure, shortened: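 Multiplexed viability counter-screen: ATP-coupled luciferase signal measured after 30 min at room temperature, following 16 hr compound treatment of PR-UAS-bla HEK293T cells grown in charcoal-stripped serum.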

[10] = TOX21_PR_BLA_Followup_Antagonist_viability: Viability Assessment in the Tox21 HEK293 Progesterone Receptor (PR) Antagonism Beta-lactamase Follow-Up Assay (AID 2283936);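 note: hits lower the luminescence signal meaning cytotoxicity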
Procedure, shortened: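 PR-UAS-bla HEK293T cells (3,000/well, 2% charcoal-stripped FBS) given compound plus R5020 agonist, 16 h at 37C. CellTiter-Glo added after bla read, 30 min at room temperature; luminescence loss indicates cytotoxicity.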

PGR (gene 5241) [11] = molecular target: PGR (gene 5241) (UniProt P06401); assay: TOX21_PR_LUC_Followup_Antagonist: Tox21 HEK293 Progesterone Receptor (PR) Antagonism Luciferase Follow-Up Assay (AID 2283938);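 note: curve fitted upward as signal gain over DMSO baseline despite antagonist label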
Procedure, shortened: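 Luminescence from ONE-Glo reagent, measured after 30 min at room temperature, served as readout. Cells (HEK293 carrying PR-A-luc) had been treated 16 h at 37C with DMSO-dissolved compounds. Activity was fitted against DMSO controls.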

[12] = TOX21_PR_LUC_Followup_Antagonist_viability: Viability Assessment in the Tox21 HEK293 Progesterone Receptor (PR) Antagonism Luciferase Follow-Up Assay (AID 2283940)
Procedure, shortened: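 Cellular ATP, measured with luciferase-coupled CellTiter-Glo, served as the viability endpoint after HEK293-PR-A-luc cells were exposed to test compounds for 16 h at 37C.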

[13] = TOX21_PR_LUC_Followup_Agonist_viability: Viability Assessment in the Tox21 HEK293 Progesterone Receptor (PR) Agonism Luciferase Follow-Up Assay (AID 2283941);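 note: loss of signal means cytotoxicity so actives lower viability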
Procedure, shortened: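 Luminescent ATP quantitation (CellTiter-Glo) serves as the read-out; a drop flags cytotoxic compounds. Cells are HEK293-PR-A-luc grown in 10% charcoal-stripped FBS, plated 3,000/well, and exposed to compound for 16 h.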

THRB (gene 7068) [14] = molecular target: THRB (gene 7068) (UniProt P10828); assay: TOX21_TRB_BLA_Antagonist_Followup_ratio: Tox21 Thyroid Hormone Receptor beta Antagonism Beta-lactamase (BLA) Follow-Up Assay, Ratio (AID 2283958)
Procedure, shortened: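 In this antagonist-mode follow-up, a stably integrated GAL4-TRβ LBD fusion drives a UAS-beta-lactamase reporter in HEK293T cells. Loss of ratio signal relative to DMSO after 18 h treatment indicates activity; parallel CellTiter-Glo flags cytotoxicity.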

THRB (gene 7068) [15] = molecular target: THRB (gene 7068) (UniProt P10828); assay: TOX21_TRB_COA_Antagonist_Followup_ratio: Tox21 Thyroid Hormone Receptor beta Antagonism through Coactivator Recruitment Follow-Up Assay, Ratio (AID 2283967)
Procedure, shortened: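 Cell-free TR-FRET: GST-TRb LBD (5.0 nM) with fluorescein-SRC-2 peptide (200 nM) and Tb anti-GST antibody (2 nM), 0.10% BSA. 520:495 nm emission ratio normalized to DMSO (0%) and T3 (100%).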

[16] = TOX21_TR_RXR_BLA_Antagonist_Followup_viability: Viability Assessment in the Tox21 Thyroid Hormone Receptor beta Retinoid X Receptor alpha (RXRa) Antagonism Beta-lactamase (BLA) Follow-Up Assay (AID 2283979)
Procedure, shortened: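 RXRa-bla HEK293T cells (2,500/well, phenol red-free DMEM, 2% charcoal-stripped FBS) were attached 5 h, then exposed to compounds at 11 concentrations in triplicate for 16 h at 37C. Viability measured by CellTiter-Glo ATP luminescence, bidirectional fitting versus DMSO.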

Measured: AC50

Chain of Cellular tumor antigen p53 (Homo sapiens) (P04637 whole entry, looked up): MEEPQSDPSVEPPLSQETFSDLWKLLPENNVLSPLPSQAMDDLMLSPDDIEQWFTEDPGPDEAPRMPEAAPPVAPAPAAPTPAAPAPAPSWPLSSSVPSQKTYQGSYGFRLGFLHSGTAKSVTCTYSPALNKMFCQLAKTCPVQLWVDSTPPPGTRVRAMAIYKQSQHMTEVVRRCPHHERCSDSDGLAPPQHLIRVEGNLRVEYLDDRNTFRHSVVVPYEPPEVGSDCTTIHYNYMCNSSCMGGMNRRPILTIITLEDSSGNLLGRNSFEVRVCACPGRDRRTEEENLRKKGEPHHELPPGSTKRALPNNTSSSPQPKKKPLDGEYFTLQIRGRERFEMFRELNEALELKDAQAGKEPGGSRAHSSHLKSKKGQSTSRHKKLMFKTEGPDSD
Chain of THRB (gene 7068) (P10828 whole entry, looked up, the tested form may be a part): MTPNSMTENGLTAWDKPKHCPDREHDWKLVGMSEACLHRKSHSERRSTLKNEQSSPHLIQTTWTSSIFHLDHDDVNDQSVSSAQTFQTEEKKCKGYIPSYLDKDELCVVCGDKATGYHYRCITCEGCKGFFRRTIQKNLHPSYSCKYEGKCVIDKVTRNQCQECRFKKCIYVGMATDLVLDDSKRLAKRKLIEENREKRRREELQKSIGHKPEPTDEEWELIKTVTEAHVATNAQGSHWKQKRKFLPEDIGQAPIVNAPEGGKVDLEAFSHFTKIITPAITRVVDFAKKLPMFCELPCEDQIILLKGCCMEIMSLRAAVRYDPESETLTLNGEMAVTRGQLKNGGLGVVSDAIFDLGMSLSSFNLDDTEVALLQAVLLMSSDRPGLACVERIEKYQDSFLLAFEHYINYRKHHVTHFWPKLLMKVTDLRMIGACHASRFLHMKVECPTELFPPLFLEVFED
Chain of PGR (gene 5241) (P06401 whole entry, looked up): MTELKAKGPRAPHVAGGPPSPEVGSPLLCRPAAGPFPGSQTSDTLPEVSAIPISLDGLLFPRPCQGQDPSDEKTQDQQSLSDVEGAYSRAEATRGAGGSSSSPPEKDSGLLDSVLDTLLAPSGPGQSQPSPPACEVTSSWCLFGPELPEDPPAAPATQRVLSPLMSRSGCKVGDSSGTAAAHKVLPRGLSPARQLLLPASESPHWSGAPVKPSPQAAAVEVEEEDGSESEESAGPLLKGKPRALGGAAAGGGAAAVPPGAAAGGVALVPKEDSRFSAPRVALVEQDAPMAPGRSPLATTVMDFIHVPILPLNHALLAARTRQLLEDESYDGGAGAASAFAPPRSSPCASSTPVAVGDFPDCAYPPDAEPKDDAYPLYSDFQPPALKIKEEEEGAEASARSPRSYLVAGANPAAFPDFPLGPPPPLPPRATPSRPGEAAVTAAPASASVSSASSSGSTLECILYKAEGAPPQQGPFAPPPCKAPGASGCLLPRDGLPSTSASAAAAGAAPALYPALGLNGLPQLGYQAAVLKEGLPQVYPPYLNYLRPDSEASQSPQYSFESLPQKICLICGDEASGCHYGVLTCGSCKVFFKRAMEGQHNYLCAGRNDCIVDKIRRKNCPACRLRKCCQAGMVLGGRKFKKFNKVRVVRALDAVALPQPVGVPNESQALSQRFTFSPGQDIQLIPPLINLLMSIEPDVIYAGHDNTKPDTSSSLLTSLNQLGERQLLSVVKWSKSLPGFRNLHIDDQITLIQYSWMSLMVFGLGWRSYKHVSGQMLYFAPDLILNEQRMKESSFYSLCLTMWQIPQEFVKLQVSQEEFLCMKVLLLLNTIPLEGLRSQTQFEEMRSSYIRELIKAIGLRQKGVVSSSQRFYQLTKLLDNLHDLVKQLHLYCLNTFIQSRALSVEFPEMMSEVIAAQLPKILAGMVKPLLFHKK

C=CCN(C1=NCCN1)c1c(Cl)cccc1Cl
inactive: [1] | [2] | [3] | [4]

Cn1c(N)nc2c3cccnc3ccc21
inactive: [1] | [2] | [3] | [5] | [4] | [6]

CCN(C)N=O
inactive: [1] | [2] | [3] | [5] | [4] | [6]

CCOP(=S)(OCC)Oc1ncn(-c2ccccc2)n1
inactive: [1] | [2] | [3] | [5] | [7] | [6]

c1ccc(OCC2CO2)cc1 (configuration not stated)
inactive: [1] | [2] | [3] | [5] | [7] | [6]

O=c1oc2ccccc2c(O)c1C1CCCc2ccccc21 (configuration not stated)
inactive: [1] | [2] | [3] | [4] | [7]

NCCOS(=O)(=O)O
inactive: [1] | [2] | [3] | [4] | [7] | [6]

COCCC#N
inactive: [1] | [2] | [3] | [5] | [7] | [6]

C#C[C@]1(O)C=C[C@H]2[C@@H]3CCC4=CC(=O)CC[C@@H]4[C@H]3CC[C@@]21CC
inactive: [1] | [2] | [3] | [5] | [4] | [6]

CCC/C=C/C=C/C(=O)O[C@H]1/C(=C/C(=O)OC)C[C@H]2C[C@H]([C@@H](C)O)OC(=O)C[C@H](O)C[C@@H]3C[C@H](OC(C)=O)C(C)(C)[C@](O)(C[C@@H]4C/C(=C/C(=O)OC)C[C@H](/C=C/C(C)(C)[C@]1(O)O2)O4)O3
inactive: [1] | [2] | [3] | [5] | [4] | [6]

COC(C)(C)C
inactive: [1] | [2] | [3] | [5] | [4] | [6]

CNP(=O)(OC)Oc1ccc(C(C)(C)C)cc1Cl (configuration not stated)
inactive: [1] | [2] | [3] | [4] | [7] | [6]

ClCc1ccc(Cl)cc1Cl
inactive: [1] | [2] | [3] | [4] | [7]

O=c1c2ccccc2[se]n1-c1ccccc1
inactive: [1] | [2] | [3] | [5] | [4] | [6]

C(CCOCC1CO1)COCC1CO1 (configuration not stated)
active: [3] 65.2 µM
inactive: [1] | [2] | [4] | [7] | [6]

Cc1nnc2n1-c1sc(Br)cc1C(c1ccccc1Cl)=NC2
inactive: [1] | [2] | [3] | [5] | [4] | [6]

CN1CCN(C(=O)O[C@H]2c3nccnc3C(=O)N2c2ccc(Cl)cn2)CC1
inactive: [1] | [2] | [3] | [5] | [7] | [6]

COC(=O)C(Br)CBr (configuration not stated)
inactive: [1] | [2] | [4] | [6]
active: [3] 48 µM

CC(=O)C1CCOC1=O (configuration not stated)
inactive: [1] | [2] | [3] | [4] | [7] | [6]

CC(C)(C)NC[C@H](O)c1ccc(O)cc1Cl
inactive: [1] | [2] | [5]

CCCC(=O)Cl
inactive: [1] | [2] | [3] | [5] | [7]

O=c1[nH]oc2c1CCNC2
inactive: [1] | [2] | [3] | [4] | [6]

O=C(CCl)c1ccc(Oc2ccc(C(=O)CCl)cc2)cc1
inactive: [1] | [3] | [5] | [4]
active: [2] 43.4 µM | [6] 41.9 µM

CC[C@@H](CO)NC(=O)[C@@H]1C=C2c3cccc4[nH]cc(c34)C[C@H]2N(C)C1
inactive: [1] | [2] | [3] | [5] | [7] | [6]

CNC(=O)Oc1cc(C)c(N(C)C)c(C)c1
inactive: [1] | [2] | [3] | [4] | [6]

CC[C@H]1C[C@H]2[C@@H]3CCC4=CC(=O)CC[C@@H]4[C@H]3CC[C@]2(C)[C@H]1O
not listed: [4] | [7]
inactive: all other assays above

C=CCSSCC=C
active: [3] 57.5 µM
inactive: [1] | [2] | [5] | [7]

COP(=S)(OC)Oc1ccc([N+](=O)[O-])cc1Cl
inactive: [1] | [2] | [3] | [5] | [7] | [6]

OP(O)c1ccccc1
inactive: [1] | [2] | [3] | [4] | [7] | [6]

O=C(O)/C=C/C(=O)O
inactive: [1] | [2] | [3] | [4] | [7] | [6]

NC1=NC(=O)C(c2ccccc2)O1 (configuration not stated)
inactive: [1] | [2] | [3] | [7] | [6]

CC(Cc1ccccc1)NCCn1cnc2c1c(=O)n(C)c(=O)n2C (configuration not stated)
inactive: [1] | [2] | [3] | [4] | [7] | [6]

COP(=O)(OC)OC(=CCl)c1cc(Cl)c(Cl)cc1Cl
inactive: [1] | [2] | [3] | [5] | [4] | [6]

CCC1(c2ccccc2)C(=O)NC(=O)N(C)C1=O (configuration not stated)
inactive: [1] | [2] | [3] | [7]
